The values below come from PubChem BioAssay (NCATS).

Calls of active or inactive are those of the source. The call rests on the fitted dose curve; in most records, active means well fitted activation curve with a large enough effect; inconclusive means small, poorly fitted or top-dose-only effect; inactive means flat fitted curve, though single readings scatter.

A short description of this assay: Confirmation and Secondary Assay for Modulators of Hemoglobin Beta Chain Splicing at IVS2 705 locus (AID 930). Conditions: HeLa EGFP-705 splicing reporter, GFP fluorescence, 48 h; series mostly up to 46.1 µM. A digest of the protocol:
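HeLa cells stably carrying EGFP interrupted by mutant beta-globin IVS2-705 intron (CMV-driven) were seeded at 500 cells/well, treated next day with compound for 2 days at 37C; corrected splicing restores EGFP, read as total peak GFP intensity per well.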
With `CC(C)(C)CC(C)(C)c1ccc(O)c(Cc2ccc(Cl)cc2Cl)c1`, the call was inactive. Take `O=C1OCCN1/N=C/c1ccc([N+](=O)[O-])o1`: the result was inactive.

For the compound `CCn1cc(C(=O)O)c(=O)c2cnc(N3CCCC3)nc21`, the call was inactive. To `CCCCOc1cc(C(=O)NCCN(CC)CC)c2ccccc2n1` belongs “inactive”. The entry for `CCC(=O)c1c(O)cc(O)cc1O` is “inactive”; for `COc1cc(OC)cc(OC)c1` it is “inactive”. The entry for `CCN1CCN(c2cc3c(cc2F)c(=O)c(C(=O)O)cn3C2CC2)CC1` is “inactive”; for `Cc1cc(=O)n(-c2ccccc2)n1C` it is “inactive”. On to `Cc1c(C(N)=O)cc([N+](=O)[O-])cc1[N+](=O)[O-]`, for which the call was inactive.

`CCCCCCCCCCCCCCCCOP(=O)([O-])OCC[N+](C)(C)C`: the compound was called inactive. Take `Cc1ccnc(NS(=O)(=O)c2ccc(N)cc2)n1`: the outcome was inactive. To `CCN(CCCc1ccccc1)CCCc1ccccc1` belongs “inactive”; to `c1ccc(-c2ccc(C(c3ccccc3)n3ccnc3)cc2)cc1` (stereo not given), “inactive”; to `CCOC(=O)n1ccn(C)c1=S`, “inactive”. As to `O=C(OCC(O)CO)c1ccccc1Nc1ccnc2cc(Cl)ccc12` (stereo not given), the compound was classed as inactive.

With `CC(Cc1cccc(C(F)(F)F)c1)NCCOC(=O)c1ccccc1` (stereo not given), the compound was classed as inactive. As to `Oc1ccc(Cl)c2cccnc12`, the compound was classed as inactive. To `COc1c2occc2c(OC)c2c(=O)cc(C)oc12` belongs “inactive”; to `CN1CCN(C(c2ccccc2)c2ccccc2)CC1`, “inactive”. The entry for `CN1CCC(=C2c3ccccc3Sc3ccccc32)CC1` is “inactive”; for `CCCCOc1ccc(OCCCN2CCOCC2)cc1` it is “inactive”; for `O=C1c2ccccc2C(=O)C1c1ccccc1` it is “inactive”. The entry for `OCc1ccccc1O` is “inactive”. In the case of `COc1c(C)c2c(c(O)c1C/C=C(\C)CCC(=O)O)C(=O)OC2`, the outcome was inactive.

Take `Oc1c(I)cc(I)c2cccnc12`: the call was inactive.

`COc1ccc(OC)c(C(O)CNC(=O)CN)c1` (stereo not given): the result was inactive. Take `CCCCOc1ccc(C(=O)CCN2CCCCC2)cc1`: the outcome was inactive. In the case of `OC(CCN1CCCCC1)(c1ccccc1)c1ccccc1`, the compound was called inactive.

In the case of `CCCCC1=NC2(CCCC2)C(=O)N1Cc1ccc(-c2ccccc2-c2nn[nH]n2)cc1`, the call was inactive. Take `O=C(COc1ccc(Cl)cc1)N1CCN(Cc2ccc3c(c2)OCO3)CC1`: the compound was classed as inactive.
